Laboratory results published in PubChem BioAssay (Tox21).
Inconclusive results are not listed. The source made the active and inactive calls. Unless noted, calls come from the whole dose curve; as a rule, active = well fitted curve in the direction sought with a large enough effect in the repeat runs; inconclusive = weak or mixed curves; inactive = no such curve, though single readings can be large; an effect the other way counts as inactive or inconclusive.

How the values were obtained:
[1] = qHTS assay for small molecule agonists of the p53 signaling pathway (AID 651631; calls by dose curve; note: nearly all actives have a fitted effect of over 15% in size)
Procedure, shortened: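 Stably transfected HCT-116 cells (beta-lactamase behind p53 response elements) get compounds after a 5 h settling period; 16 h later at 37 °C, FRET substrate is loaded and fluorescence read after 2 h.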

[2] = qHTS assay for small molecules that induce genotoxicity in human embryonic kidney cells expressing luciferase-tagged ATAD5 (AID 651632); note: nearly all actives have a fitted effect of over 15% in size
Procedure, shortened: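 Genotoxicity read-out via ATAD5-luciferase: HEK293T cells, 16 hr compound incubation at 37C, Amplite detection.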

[3] = qHTS assay for small molecule agonists of the p53 signaling pathway - cell viability (AID 651633; calls by dose curve;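 note: p53RE-bla HCT reporter cells with a stable beta-lactamase p53 reporter; series mostly up to about 83 µM; nearly all actives have a fitted effect of over 30% in size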)
Procedure, shortened: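 Viability counter-read: CellTiter-Glo luminescence (30 min, room temperature) in the same p53RE-bla plates. These plates had been exposed to compounds for 16 h at 37 C.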

[4] = qHTS assay for small molecules that induce genotoxicity in human embryonic kidney cells expressing luciferase-tagged ATAD5 - cell viability (AID 651634; calls by dose curve; note: nearly all actives have a fitted effect of over 25% in size)
Procedure, shortened: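 Live-cell protease activity (CellTiter-Fluor, fluorescence) indicates viability. HEK293T cells with luciferase-tagged ATAD5; 15.5 hr compound treatment at 37C.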

[5] = qHTS assay for small molecule disruptors of the mitochondrial membrane potential - cell viability (AID 720634; calls by dose curve;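 note: human HepG2 liver cancer cells; series mostly up to about 83 µM; nearly all actives have a fitted effect of over 20% in size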)
Procedure, shortened: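 Human hepatoma HepG2 cells were treated for 1 hr with test chemicals, then given m-MPI dye and CellTiter-Glo. Cell viability reflects luminescence proportional to cellular ATP.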

[6] = qHTS assay for small molecule disruptors of the mitochondrial membrane potential (AID 720635)
Procedure, shortened: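 Mitochondrial membrane potential tracked with Mito-MPS dye, red aggregates (ex 540/em 590 nm) against green monomers (ex 490/em 535 nm). Compound treatment 1 hr at 37C, dye 30 min in HepG2.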

[7] = qHTS assay to test for compound auto fluorescence at 590 nm (red) in HepG2 cells (AID 720674)
Procedure, shortened: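 We screened compounds on adherent HepG2 cells, incubating them for an hour at 37 C in 5% CO2 before reading emission at 590 nm under 540 nm excitation; values reflect equivalence to Rose Bengal sodium fluorescence.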

[8] = qHTS assay to test for compound auto fluorescence at 535 nm (green) in HepG2 cells (AID 720675)
[9] = qHTS assay to test for compound auto fluorescence at 460 nm (blue) in HEK293 cells (AID 720678)
Procedure, shortened: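 HEK293 cells (2,000 per well, medium with 10% dialyzed FBS) attached for 4-5 hr at 37C, then received compound and stood overnight at 37C, 5% CO2. Blue fluorescence was read at Ex/Em 405/460 nm and expressed relative to triamterene.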

[10] = qHTS assay to test for compound auto fluorescence at 590 nm (red) in HEK293 cells (AID 720679)
Procedure, shortened: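 HEK293 cells (2,000/well, medium with 10% dialyzed FBS) attached for 4-5 hr at 37C, received 23 nL compound and were incubated overnight at 37C, 5% CO2. Red fluorescence was then read at 540/590nm Ex/Em, referenced to Rose Bengal sodium.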

[11] = qHTS assay to test for compound auto fluorescence at 460 nm (blue) in HEK293 cell free culture (AID 720681)
Procedure, shortened: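 Blue fluorescence (Ex 405/Em 460 nm, triamterene-equivalent) was read immediately after pin transfer of compound or DMSO into medium (DMEM, 10% FBS) without cells.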

[12] = qHTS assay to test for compound auto fluorescence at 535 nm (green) in HEK293 cell free culture (AID 720682)
Procedure, shortened: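 Using fluorescein as calibrant, autofluorescence was quantified at 485/535 nm in cell-free DMEM containing 10% FBS after pintool addition of compound or vehicle.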

[13] = qHTS assay to test for compound auto fluorescence at 590 nm (red) in HEK293 cell free culture (AID 720683)
Procedure, shortened: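 Red-channel autofluorescence of compounds in culture medium (DMEM, 10% FBS), no cells, measured at 540/590 nm. Rose Bengal sodium is the reference fluorophore for equivalence.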

[14] = qHTS assay to test for compound auto fluorescence at 590 nm (red) in HepG2 cell free culture (AID 720684)
Procedure, shortened: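 Steps: dispense MEM/10% FBS medium, no cells; pin compound or DMSO vehicle; read red channel, Ex/Em 540/590 nm. Output given as Rose Bengal sodium equivalents.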

[15] = qHTS assay to test for compound auto fluorescence at 460 nm (blue) in HepG2 cell free culture (AID 720685)
Procedure, shortened: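 Compound (23 nL) or DMSO pinned into cell-free MEM with 10% FBS; blue fluorescence read at 405/460 nm excitation/emission, expressed as auto-fluorescence equivalency to triamterene.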

[16] = qHTS assay to test for compound auto fluorescence at 535 nm (green) in HepG2 cell free culture (AID 720686)
[17] = qHTS assay to test for compound auto fluorescence at 460 nm (blue) in HepG2 cells (AID 720687)
Procedure, shortened: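 Blue-channel autofluorescence (Ex/Em 405/460 nm, triamterene-equivalent) was measured after 1 hr compound exposure at 37 C, 5% CO2. Cells were HepG2, plated overnight at 37 C in MEM plus 10% FBS.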

[18] = target: Glucocorticoid receptor (Homo sapiens) (UniProt P04150); assay: qHTS assay to identify small molecule agonists of the glucocorticoid receptor (GR) signaling pathway (AID 720691; active = well fitted activation curve with a large enough effect in the signal ratio in the repeat runs, not every such curve was filed as active; the % refers to the signal ratio)
Sequence of Glucocorticoid receptor (Homo sapiens) (P04150 whole entry, looked up): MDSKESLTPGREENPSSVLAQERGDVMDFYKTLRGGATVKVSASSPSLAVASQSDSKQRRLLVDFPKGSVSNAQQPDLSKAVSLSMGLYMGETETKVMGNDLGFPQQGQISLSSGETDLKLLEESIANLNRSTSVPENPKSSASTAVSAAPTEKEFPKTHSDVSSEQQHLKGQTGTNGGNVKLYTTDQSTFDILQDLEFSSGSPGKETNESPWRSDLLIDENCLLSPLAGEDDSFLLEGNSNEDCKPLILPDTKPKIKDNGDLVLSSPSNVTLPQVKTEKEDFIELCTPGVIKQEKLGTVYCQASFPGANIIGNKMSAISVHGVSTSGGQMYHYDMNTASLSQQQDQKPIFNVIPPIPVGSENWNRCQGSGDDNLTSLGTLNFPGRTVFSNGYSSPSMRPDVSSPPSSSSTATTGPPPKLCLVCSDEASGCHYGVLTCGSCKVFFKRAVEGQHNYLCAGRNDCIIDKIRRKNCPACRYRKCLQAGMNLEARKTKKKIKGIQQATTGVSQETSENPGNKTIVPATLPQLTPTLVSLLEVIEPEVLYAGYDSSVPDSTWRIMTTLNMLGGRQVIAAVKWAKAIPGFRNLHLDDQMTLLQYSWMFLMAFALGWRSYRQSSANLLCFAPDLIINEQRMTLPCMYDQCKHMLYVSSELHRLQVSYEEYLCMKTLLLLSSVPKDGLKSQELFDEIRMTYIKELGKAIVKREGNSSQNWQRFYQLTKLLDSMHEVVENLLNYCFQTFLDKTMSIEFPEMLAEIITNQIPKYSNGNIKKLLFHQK
Procedure, shortened: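 Beta-lactamase reporter activity, read as fluorescence intensity, was measured in GR-bla HeLa cells exposed to compounds for 18 h at 37 C and then loaded with LiveBLAzer B/G FRET substrate for 2 h at room temperature.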

[19] = target: Glucocorticoid receptor (Homo sapiens) (UniProt P04150); assay: qHTS assay to identify small molecule antagonists of the glucocorticoid receptor (GR) signaling pathway (AID 720692; active = well fitted inhibition curve with a large enough effect in the signal ratio in the repeat runs, not every such curve was filed as active; the % refers to the signal ratio)
Procedure, shortened: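 Fluorescence from cleaved LiveBLAzer B/G FRET substrate reports GRE-driven beta-lactamase in HeLa cells; compounds are tested against 5 nM dexamethasone (final) over 18 h at 37 C, substrate incubation 2 h at room temperature.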

[20] = qHTS assay to test for compound auto fluorescence at 535 nm (green) in HEK293 cells (AID 720680)
% is set by controls: 0 for no effect and ±100 for the full control effect.

C[N+]1(C)CCCCC1
inactive: Potency [1] | outcome [2] | Potency [3] | Potency [4] | Potency [5] | Potency [6] | outcome [7] | outcome [8] | outcome [9] | outcome [10] | outcome [11] | outcome [12] | outcome [13] | outcome [14] | outcome [15] | outcome [16] | outcome [17]

Nc1c(Cl)c(F)nc(OCC(=O)O)c1Cl
inactive: Potency [1] | outcome [2] | Potency [3] | Potency [4] | Potency [5] | Potency [6] | outcome [7] | outcome [8] | outcome [9] | outcome [10] | outcome [11] | outcome [12] | outcome [13] | outcome [14] | outcome [15] | outcome [16] | outcome [17] | Potency [18] | Potency [19]

BrCCc1ccccc1
inactive: Potency [1] | outcome [2] | Potency [3] | Potency [4] | Potency [5] | outcome [7] | outcome [8] | outcome [9] | outcome [10] | outcome [20] | outcome [11] | outcome [12] | outcome [13] | outcome [14] | outcome [15] | outcome [16] | outcome [17] | Potency [18] | Potency [19]

CCN(CC)CCOC(=O)C(O)(c1ccccc1)c1ccccc1
inactive: Potency [1] | outcome [2] | Potency [3] | Potency [4] | Potency [5] | Potency [6] | outcome [7] | outcome [8] | outcome [9] | outcome [10] | outcome [20] | outcome [11] | outcome [13] | outcome [14] | outcome [15] | outcome [17] | Potency [18]

O=CCCl
inactive: Potency [1] | outcome [2] | Potency [3] | Potency [4] | Potency [5] | outcome [7] | outcome [8] | outcome [9] | outcome [10] | outcome [20] | outcome [11] | outcome [12] | outcome [13] | outcome [14] | outcome [15] | outcome [16] | outcome [17] | Potency [18] | Potency [19]

CCOC(=O)CC(SP(=S)(OC)OC)C(=O)OCC (centres undefined)
inactive: Potency [1] | outcome [2] | Potency [3] | Potency [4] | Potency [5] | Potency [6] | outcome [7] | outcome [8] | outcome [9] | outcome [10] | outcome [11] | outcome [12] | outcome [13] | outcome [15] | outcome [16] | outcome [17] | Potency [18] | Potency [19]

C=C(Cl)CSC(=S)N(CC)CC
inactive: Potency [1] | outcome [2] | Potency [3] | Potency [4] | Potency [5] | outcome [7] | outcome [8] | outcome [9] | outcome [10] | outcome [20] | outcome [11] | outcome [12] | outcome [13] | outcome [14] | outcome [15] | outcome [16] | outcome [17]

C=CCCC#N
inactive: Potency [1] | outcome [2] | Potency [3] | Potency [4] | Potency [5] | outcome [7] | outcome [8] | outcome [9] | outcome [10] | outcome [20] | outcome [11] | outcome [12] | outcome [13] | outcome [14] | outcome [15] | outcome [16] | outcome [17] | Potency [19]

COc1cccc(C=O)c1
inactive: Potency [1] | outcome [2] | Potency [3] | Potency [4] | Potency [5] | outcome [7] | outcome [8] | outcome [9] | outcome [10] | outcome [20] | outcome [11] | outcome [12] | outcome [13] | outcome [14] | outcome [15] | outcome [16] | outcome [17] | Potency [18] | Potency [19]

COc1cccc([C@@]2(O)CCCC[C@@H]2CN(C)C)c1
inactive: Potency [1] | outcome [2] | Potency [3] | Potency [4] | Potency [5] | outcome [7] | outcome [8] | outcome [9] | outcome [10] | outcome [20] | outcome [11] | outcome [12] | outcome [13] | outcome [14] | outcome [15] | outcome [16] | outcome [17] | Potency [18] | Potency [19]

CC(C)(C)C(=O)Cl
inactive: Potency [1] | outcome [2] | Potency [3] | Potency [4] | Potency [5] | Potency [6] | outcome [7] | outcome [8] | outcome [9] | outcome [10] | outcome [11] | outcome [12] | outcome [13] | outcome [14] | outcome [15] | outcome [16] | outcome [17] | Potency [18] | Potency [19]

Cl/C=C/CCl
inactive: Potency [1] | outcome [2] | Potency [3] | Potency [4] | Potency [5] | Potency [6] | outcome [7] | outcome [8] | outcome [9] | outcome [10] | outcome [20] | outcome [11] | outcome [12] | outcome [13] | outcome [15] | outcome [17] | Potency [18]

ClCC1CO1 (centres undefined)
inactive: Potency [1] | outcome [2] | Potency [3] | Potency [4] | Potency [5] | Potency [6] | outcome [7] | outcome [8] | outcome [9] | outcome [10] | outcome [11] | outcome [12] | outcome [13] | outcome [14] | outcome [15] | outcome [16] | outcome [17] | Potency [19]

CC(=O)OCC1=C(C(=O)O)N2C(=O)[C@@H](N)[C@H]2SC1
inactive: Potency [1] | outcome [2] | Potency [3] | Potency [4] | Potency [5] | Potency [6] | fluorescence, relative to Rose Bengal [7] 0.341% [at 18.6 µM] | fluorescence, % of fluorescein control [8] 0.0248% [at 18.6 µM] | fluorescence, % of fluorescent control [10] 0.0847% [at 18.6 µM] | fluorescence, % of fluorescein [20] -0.0094% [at 18.6 µM] | fluorescence, % of fluorescent control [11] -0.0418% [at 18.6 µM] | fluorescence, % of fluorescent control [13] 0.162% [at 18.6 µM] | fluorescence, % of Rose Bengal [14] 0.155% [at 18.6 µM] | fluorescence, % of fluorescent control [15] -0.0695% [at 18.6 µM] | fluorescence, % of fluorescein control [16] 0.161% [at 18.6 µM] | fluorescence, % of fluorescent control [17] 0.185% [at 18.6 µM] | Potency [18] | Potency [19]
